# L major viab = Leishmania major promastigote growth inhibition, primary screen; inhibition, % at 10 µM; AID 1063, 2008; 200,000 compounds, 9% hits; Leishmania major promastigotes, resazurin fluorescence viability; in the data active = inhibition above about 50%;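 note: promastigotes grown with compound for 44 hours at 28 °C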
# Calpain2 inh = inhibitors of pig calpain II, primary screen, biochemical, fluorogenic peptide substrate, 1536-well; purified calpain II, 30 min; inhibition, % at 16 µM; 220,000 compounds, 0.37% hits; AID 1236, 2008;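 active = inhibition above about 50%, limit read from the data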
# KCC2 mod = KCC2 cotransporter modulators, thallium flux, primary screen, cell-based, HEK293 KCC2, FluoZin-2 fluorescence, MLSMR | Solute carrier family 12 member 5 (Homo sapiens), Q9H2X9 | KCC2 cells, thallium flux FluoZin-2 fluorescence | B-score of Tl+ flux slope (higher = more flux/activation; lower = inhibition) at 10 µM | 190,000 compounds, 2.2% hits | AID 1456, 2008;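 active = thallium flux slope and its plate-corrected score both differing from the plate sample mean at a set confidence after two filtering rounds, in either direction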;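 note: slope of fluorescence scaled to starting intensity during 10 to 20 s after thallium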
# WT yeast gro inh = growth inhibition of WT strain, primary screen, mitochondrial fusion inhibitor project, WT and mutant strains, chemical genetic; mitochondrial fusion phenotypic screen; inhibition, % at 10 µM; 190,000 compounds, 2.1% hits; in the data active = inhibition above about 58%; tested in S. cerevisiae
# ROMK mod = ROMK potassium channel modulators, primary screen, cell-based, thallium flux, MLSMR library; Tet-inducible ROMK, thallium flux fluorescence; actives lie on both sides; B-score at 10 µM; 130,000 compounds, 2% hits; ATP-sensitive inward rectifier potassium channel 1 (Homo sapiens), P48048;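 active = signal ratio slope over the read window, or its plate-corrected B-score, at least 3 SD from the plate mean, either direction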;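 note: B-score of the F/F0 ratio slope over 7 to 12 s after thallium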
# An asterisk follows results filed as active; x = no result shown. An excerpt weighted towards active compounds, which were near 12% of everything screened.
SMILES,L major viab,Calpain2 inh,KCC2 mod,WT yeast gro inh,ROMK mod
c1coc(CNc2nc(N3CCCCC3)nc3ccccc23)c1,96*,-118,-0.47,-6,-1.9
C=C(C(=O)c1ccccc1)C(C)CC(=O)c1ccccc1 (stereo not given),86*,-8,-0.094,-22,x
CN(c1ccc([N+](=O)[O-])cc1/C=N/NC(=O)COc1ccccc1)C1CCCCC1,91*,-29,-0.19,20,0.79
C/C(=N\NS(=O)(=O)c1ccc([N+](=O)[O-])cc1)c1ccc(NC(=O)c2ccco2)cc1,-8,0,0.1,6,0.24
ClCC1CN(Cc2ccccc2Cl)CCO1 (stereo not given),-2,-18,0.013,1,-0.33
CCC1Oc2ccc(C)cc2N(CC(=O)N(Cc2cccnc2)Cc2ccc(C)o2)C1=O (stereo not given),100*,-1,-0.6,0,x
O=C(Nc1cccc(C(F)(F)F)c1)c1cccnc1NCCc1ccccc1,21,26,-0.3,87*,x
Cc1ccc(C(=O)OCC(=O)c2c[nH]c3ccccc23)cc1NC(=O)c1ccco1,69*,-96,x,-4,1.2
CN=c1scc(-c2cccs2)n1/N=C/c1ccccc1O,86*,-10,-1.6,62*,x
CCc1ccc(OCCCC(=O)Nc2nnc(C3CCCO3)s2)cc1 (stereo not given),0,20,0.49,1,0.62
COc1ccc(C(=O)C(C)N(C(=O)c2ccc(Cl)cc2Cl)N2C(=O)C3C4C=CC(C4)C3C2=O)cc1 (stereo not given),90*,-1,0.07,32,x
Fc1ccccc1-c1nc(NCc2ccco2)c2ccccc2n1,53*,19,-0.083,2,0.93
CSc1cccc(NC(=S)N(Cc2ccc(C)cc2)Cc2cccnc2)c1,4,-2,0.21,67*,0.72
CC(C)(C)c1ccccc1OCC(=O)NCCC(=O)O,99*,-31,x,0,0.62
Cc1cccc(NC(=S)NCc2ccccn2)c1,-1,-11,1,-8,x
O=C1CN(C(=O)c2ccc(Br)o2)C(c2ccc(F)cc2)c2cc(Cl)ccc2N1 (stereo not given),94*,-13,1.3,11,0.11
Cc1ccc2cccc(SCC(=O)NCC#N)c2n1,-6,-171,0.65,-10,0.18
c1ccc(CCn2nnnc2C(c2cccnc2)N2CCN(c3nc4ccccc4s3)CC2)cc1 (stereo not given),100*,-63,-1.9,31,-0.79
Oc1ccc(-c2cn3cc(C(F)(F)F)ccc3n2)cc1,51*,-70,-0.64,8,x
Cc1ccc(NC(=O)COC(=O)C2(c3ccc(Cl)cc3)CCCC2)cc1,0,37,-0.15,9,0.62
CC(C)(C)SCCNC(=O)Nc1ccccc1,54*,11,0.53,10,x
Cc1ccc(SCCNC(=O)c2ccc(C)c([N+](=O)[O-])c2)cc1,-2,20,x,22,x
Cc1ccc(-n2nnc3c(SCC(=O)NCC4CCCO4)ncnc32)cc1 (stereo not given),86*,31,-0.45,23,-0.56
CCCCNC(=S)N1CCN(C(c2ccccc2)c2ccccc2)CC1,28,2,0.4,66*,0.27
O=[N+]([O-])/C=C/c1cn(Cc2ccccc2)c2ccccc12,96*,-214,0.097,82,-0.77
SMILES,L major viab,Calpain2 inh,KCC2 mod,WT yeast gro inh,ROMK mod
COc1ccc(CCn2c(SCCN3CCCCC3)nc3ccccc3c2=O)cc1OC,100*,30,-0.056,23,-1
CC(=O)c1ccc(NC(=S)Nc2cccc(Cl)c2C)cc1,2,-14,0.62,-5,-0.63
CN1C2C=C(N(CCc3ccccc3)C(=O)c3ccc(Cl)cc3)CC1CC2 (stereo not given),2,-24,0.089,-1,-1
C=CCSC1=Nc2sccc2C2=NC(=O)CN12,-3,-26,0.11,16,x
Cn1c(N)c(C(=O)COC(=O)[C@@H]2CCCN2S(=O)(=O)c2ccc(Cl)cc2)c(=O)n(C)c1=O,-3,-10,-0.63,-3,-0.55
COC(=O)c1ccc(NC(=O)CN2CCN(S(=O)(=O)c3cc(Cl)ccc3OC)CC2)cc1,99*,7,x,3,0.97
COc1cnc(-c2ccccc2)nc1Oc1ccc(Cl)cc1C,-7,7,0.02,-6,-0.53
COc1ccc(NC(=S)N2CCC(C(=O)c3ccc(C)cc3)CC2)c(OC)c1,2,-11,0.056,12,-0.61
Cc1ccc(Nc2cc(-c3ccccc3)nc3ncnn23)cc1,x,14,-0.12,x,-1.3
CN1CCN(CC(O)COc2ccc(C34CC5CC(CC(C5)C3)C4)cc2)CC1 (stereo not given),100*,-18,0.46,97*,x
COCC(C)NC(=O)COc1ccc(Cl)cc1Cl (stereo not given),-3,-6,1,-6,x
Cc1ccc(OCCn2cnc3ccccc3c2=O)c([N+](=O)[O-])c1,-4,-2,0.085,6,0.98
Cc1ccc(NCC(=O)Nc2cccc(S(=O)(=O)N(C)C)c2)c(Cl)c1,75*,39,-1.2,11,-0.23
CCOC(=O)Cc1cc(=O)n2[nH]c(C)c(-c3ccccc3)c2n1,-9,-54,-0.44,7,1.4
